Source: PubChem BioAssay (several laboratories)
Hits are enriched below; roughly 1.5% of the tested compounds scored in any of these assays.
Phagocyt inh: blocks phagocytosis by macrophages; J774A.1 macrophage IgG-bead phagocytosis, imaging; inhibition, % at 5 µM; 0.07% of 110,000 active;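 active = inhibition above the mean of the plate negative controls plus 5 SD, cut at about 13% in these data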;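 note: phagocytic index as fraction of beads internalized from green versus red external bead signal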
MRP reversal: MRP-mediated drug resistance reversal | H69AR cells + 2 uM doxorubicin, CellTiter-Glo, 72 h | differential viability (reversal), % at 10 µM | 0.04% of 85,000 active;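 active = viability drop by adding the cancer drug above about 55%, with treated viability meeting a 40% cutoff, limit read from the data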;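 note: larger differential means the compound sensitizes cells more to doxorubicin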
Mac1 fbg enh: enhancers of human CD11b/CD18 binding to fibrinogen; P05107+P11215; K562 CD11b/CD18 adhesion to fibrinogen, ATPlite luminescence; activation, % at 10 µM; 0.07% of 93,000 active; AID 1499;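 active = 10 µM primary screen giving 50% or more activity, confirmed by 40% or more on retest at that dose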
Target sequence (P05107 whole entry, looked up, other chains not shown): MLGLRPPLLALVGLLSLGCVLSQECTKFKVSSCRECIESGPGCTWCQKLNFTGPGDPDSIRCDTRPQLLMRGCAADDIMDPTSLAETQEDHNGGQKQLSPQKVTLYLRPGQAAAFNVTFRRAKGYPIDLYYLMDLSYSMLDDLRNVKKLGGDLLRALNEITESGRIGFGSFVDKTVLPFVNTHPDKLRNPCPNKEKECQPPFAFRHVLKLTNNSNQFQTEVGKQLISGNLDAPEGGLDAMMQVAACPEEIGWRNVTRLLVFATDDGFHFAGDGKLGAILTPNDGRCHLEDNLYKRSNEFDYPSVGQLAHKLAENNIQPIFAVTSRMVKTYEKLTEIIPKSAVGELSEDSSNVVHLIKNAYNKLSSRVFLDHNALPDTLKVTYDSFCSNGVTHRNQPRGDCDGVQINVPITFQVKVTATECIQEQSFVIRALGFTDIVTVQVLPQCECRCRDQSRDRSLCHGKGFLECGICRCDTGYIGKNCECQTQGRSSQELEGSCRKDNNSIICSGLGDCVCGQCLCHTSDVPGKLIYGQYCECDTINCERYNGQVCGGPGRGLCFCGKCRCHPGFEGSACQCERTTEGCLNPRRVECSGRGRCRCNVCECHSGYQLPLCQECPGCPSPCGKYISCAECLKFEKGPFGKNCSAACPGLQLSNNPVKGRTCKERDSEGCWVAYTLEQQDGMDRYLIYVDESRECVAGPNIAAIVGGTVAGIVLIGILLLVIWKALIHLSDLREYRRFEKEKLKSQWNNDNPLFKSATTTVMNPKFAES
MRP-1 activ: activates MRP-1; 0.61% of 140,000 active; AID 799; H69AR cells + doxorubicin, viability rescue, CellTiter-Glo; viability increase, % at 10 µM;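 active = viability gain under doxorubicin at or above a set limit, the compound median plus 3 SD, cut at about 4.7% in these data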;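 note: MRP-1 overexpressing cells given doxorubicin 25 µM after compound pretreatment; 18-22 h compound pretreatment then 72 h with doxorubicin before readout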
CD11b adhes inh: blocks human CD11b/CD18 adhesion to fibrinogen | K562 CD11b/CD18 adhesion to fibrinogen, ATPlite luminescence; Mn2+ added to activate the integrin | inhibition, % at 10 µM | 0.54% of 93,000 active | AID 1497;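 active = primary inhibition of 50% or more at 10 µM, then 40% or more on retest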
FAK inh: inhibitors of human focal adhesion kinase; 0.84% of 97,000 active; biochemical FAK kinase activity assay; AID 727; Q05397; inhibition, %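 (tested at 7 µM)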; in the data active = inhibition above about 19%
Each line names hits and unclear results; the compound was inactive in the other large screens; [ ] = dose if it differs, or a comment.

COc1cccc(/C=N/NC(=O)C(=O)N2CCCC2)c1O	MRP-1 activ 5.4 (no result: Phagocyt inh, MRP reversal)
COc1ccccc1C1CC(c2ccc(Cl)cc2Cl)Nc2nc(N)nn21 (centres undefined)	MRP-1 activ 5.6
O=C(NNc1ccccc1[N+](=O)[O-])Nc1ccc(F)cc1	none (no result: MRP reversal, Mac1 fbg enh, CD11b adhes inh, FAK inh)
Cn1c(C(=O)NCc2ccccc2)cc2oc3ccccc3c21	MRP-1 activ 5.2 (no result: Phagocyt inh)
CCN(CC)CC(=O)Nc1c(C)cc(C)cc1C	none (no result: MRP reversal, Mac1 fbg enh, MRP-1 activ, CD11b adhes inh, FAK inh)
O=C1C2C(C(=O)N1/N=C/c1cc(Br)cc([N+](=O)[O-])c1O)C1C=CC2C12CC2 (centres undefined)	CD11b adhes inh 66 (no result: MRP reversal)
CCCCCn1c(CN2CCCCC2C)nc2c1c(=O)n(C)c(=O)n2C (centres undefined)	MRP-1 activ 6.0 (no result: Phagocyt inh, Mac1 fbg enh, CD11b adhes inh)
O=c1c2[nH]c3ccccc3c2ncn1CCC1=CCCCC1	none
Cc1onc(-c2ccccc2Cl)c1C(=O)Nc1nnc(-c2ccc(F)cc2)s1	none (no result: MRP reversal)
Cc1ccc2nc(N3C(=O)C(O)=C(C(=O)c4ccco4)C3c3cccs3)sc2c1 (centres undefined)	CD11b adhes inh 52 (no result: MRP reversal)
O=C1C2C(C(=O)N1/N=C/c1cc([N+](=O)[O-])ccc1O)C1C=CC2C12CC2 (centres undefined)	none (no result: Phagocyt inh, MRP reversal, Mac1 fbg enh, CD11b adhes inh)
Cc1noc(/C=C/N(C)C)c1S(=O)(=O)N1CCCC(C(=O)Nc2ccc3c(c2)OCO3)C1 (centres undefined)	none (no result: Phagocyt inh)
COc1ccc(C2CC(c3ccc(Br)cc3)Nc3nc(N)nn32)cc1 (centres undefined)	none
O=C(O)CCN1Cc2ccccc2C1=O	none
Cn1c(=O)c2c(nc(CN3CCN(c4ccccc4)CC3)n2Cc2c(F)cccc2Cl)n(C)c1=O	MRP reversal 60
c1ccc2c(c1)OCC(CNc1ncnc3sccc13)O2 (centres undefined)	CD11b adhes inh 100 (no result: MRP reversal, FAK inh)
CCOC(=O)CSc1nc(N)nc(C)c1Br	MRP-1 activ 19 (no result: Phagocyt inh, FAK inh)
CCCCn1c(CN2CCN(c3ccccc3)CC2)nc2c1c(=O)n(C)c(=O)n2C	CD11b adhes inh 65
CCN(CC)S(=O)(=O)c1ccc(N=NC2=C(O)CCCC2=O)cc1	none (no result: MRP reversal, FAK inh)
CCCn1c(CN2CCN(c3cccc(Cl)c3)CC2)nc2c1c(=O)n(C)c(=O)n2C	CD11b adhes inh 91
CC(C)OCCCNc1ncnc2c1[nH]c1ccccc12	CD11b adhes inh 84
CC(C)(C)C(=O)Nc1nc(C2CCCN2S(=O)(=O)c2ccc(Cl)cc2)cs1 (centres undefined)	none
Nc1nc2n(n1)C(c1cccs1)CC(c1ccc(Br)cc1)N2 (centres undefined)	MRP-1 activ 5.8
Oc1cc(-c2ccccc2)c2ccccc2c1	none (no result: MRP reversal, Mac1 fbg enh, CD11b adhes inh, FAK inh)
CCC(O)CNC(=O)NC(=C(Cl)Cl)c1ccc(C)c(F)c1 (centres undefined)	none (no result: MRP reversal, FAK inh)
CCNc1nc(ON=C(C)C)nc(N(C)C)n1	none (no result: Phagocyt inh, MRP reversal, Mac1 fbg enh, CD11b adhes inh, FAK inh)
COc1cccc(/C=N/NC(=O)Cn2nc(C)c([N+](=O)[O-])c2C)c1O	MRP-1 activ 6.6 (no result: MRP reversal, FAK inh)
COc1cc(C)ccc1N(CCCN1C(=O)c2cccc3cccc(c23)C1=O)C(=O)c1cccs1	MRP-1 activ 8.7 (no result: MRP reversal, FAK inh)
O=C(NC(=S)Nc1ccccc1N1CCOCC1)c1ccc(-c2cc(Cl)ccc2Cl)o1	MRP-1 activ 15 (no result: MRP reversal, FAK inh)
COc1ccc(C2=NOC(CN3C(=O)c4ccccc4S3(=O)=O)C2)cc1 (centres undefined)	Phagocyt inh 38
c1cncc(-c2nc(NCC3COc4ccccc4O3)c3ccccc3n2)c1 (centres undefined)	none
Cc1ccnc(NC(=O)COc2c(C)cc(C)cc2[N+](=O)[O-])c1	none (no result: MRP reversal, Mac1 fbg enh, CD11b adhes inh, FAK inh)
Cc1noc(/C=C/N(C)C)c1S(=O)(=O)N1CCCC(C(=O)NC2CCCCC2)C1 (centres undefined)	MRP-1 activ 9.3
COC(=O)c1sc(S(=O)(=O)Nc2ccc(Br)cc2)c(C(=O)OC)c1C	CD11b adhes inh 91 (no result: MRP reversal, FAK inh)
COc1cccc(/C=N/NC(=O)CSc2ccccc2C)c1O	none (no result: MRP reversal, Mac1 fbg enh, CD11b adhes inh, FAK inh)
N#C/C(=C\c1ccc(N2CCCC2)c([N+](=O)[O-])c1)c1nc2ccccc2[nH]1	Mac1 fbg enh 113 (no result: MRP reversal)
COc1cc(CC(=O)Nc2ccc(S(=O)(=O)N(C)C)cc2)cc(OC)c1OC	none
CCc1nnc(NC(=O)c2ccc(Cl)c(S(=O)(=O)N3CCc4ccccc43)c2)s1	CD11b adhes inh 86 (no result: MRP reversal)
O=C(NCC(c1cccs1)N1CCOCC1)c1ccccc1NS(=O)(=O)c1cc([N+](=O)[O-])ccc1Cl (centres undefined)	CD11b adhes inh 85 (no result: MRP reversal, FAK inh)
COC(=O)c1sc(S(=O)(=O)Nc2ccc(C)cc2)c(C(=O)OC)c1C	none (no result: Phagocyt inh, MRP reversal, Mac1 fbg enh, CD11b adhes inh, FAK inh)
Cc1ccc(OCc2nnc(SCC(=O)Nc3cccc4ccccc34)n2-c2ccccc2)cc1	MRP-1 activ 6.3 (no result: Phagocyt inh, Mac1 fbg enh, CD11b adhes inh)
Cn1nc(C(F)(F)F)c(C(=O)Nc2ccc(C(F)(F)F)cc2)c1Cl	MRP-1 activ 6.2 (no result: Phagocyt inh, MRP reversal, Mac1 fbg enh, CD11b adhes inh)
Brc1ccc2[nH]c3c(N4CCc5ccccc5C4)ncnc3c2c1	CD11b adhes inh 75
CCOC(=O)N1CCN(S(=O)(=O)c2cc(OCC(=O)NC3CCCCC3)c(C)cc2Cl)CC1	none
CCOC(=O)Cn1nc(C)n(-c2ccc(C(C)C)cc2)c1=O	none (no result: Phagocyt inh, MRP reversal, Mac1 fbg enh, CD11b adhes inh)
Cc1oc(C(=O)Nc2ccc(C(=O)O)cc2)cc1COc1ccccc1	MRP-1 activ 7.2
N#C/C(=C\c1ccc(N2CCCCC2)c([N+](=O)[O-])c1)c1nn(-c2ccccc2)c(N)c1C#N	none (no result: MRP reversal, Mac1 fbg enh, CD11b adhes inh, FAK inh)
Fc1cccc(Nc2ncnc3sc4c(c23)CCC4)c1	none (no result: MRP reversal, Mac1 fbg enh, CD11b adhes inh, FAK inh)
Cc1ccc(CNC(=O)C2CCCN(S(=O)(=O)c3c(C)noc3C)C2)cc1 (centres undefined)	none
N#C/C(=C\c1ccc(O)c(O)c1)S(=O)(=O)c1ccccc1	CD11b adhes inh 82 (no result: MRP reversal)
O=C(CSc1ccc2ccccc2n1)Nc1nsc(-c2ccc(Cl)cc2)n1	Phagocyt inh 31[artifact] (no result: MRP reversal, FAK inh)
CC(C)C(=O)Nc1ccc(N2CCCC2)cc1	none (no result: Phagocyt inh)
Cc1onc(-c2ccccc2Cl)c1C(=O)Nc1nnc(-c2ccc(Br)cc2)s1	MRP-1 activ 7.2
Cc1cc(=O)[nH]c(SCC(=O)Nc2ccccc2C#N)c1C#N	none (no result: MRP reversal)
COCCCNC(=O)CSC1=Nc2ccccc2C2=NC(CC(=O)NCc3ccccc3)C(=O)N12 (centres undefined)	none
Cc1ccc2nc(SC(C)C(=O)NCc3ccc4c(c3)OCO4)[nH]c2c1 (centres undefined)	none (no result: MRP reversal, FAK inh)
O=C(CSc1nnc(-c2cccnc2)o1)Oc1ccccc1	Phagocyt inh 26[artifact] (no result: MRP reversal)
Cc1cc2nc(C)n(CCCNC(=O)Nc3ccc(F)cc3)c2cc1C	none (no result: Phagocyt inh)
Cc1ccnc(NC(=O)COc2ccc3oc4c(c3c2)CCCC4)c1	MRP-1 activ 5.2 (no result: Phagocyt inh, MRP reversal, Mac1 fbg enh, CD11b adhes inh)
COc1cc(/C=N/N=C(/N)c2nonc2N)cc(Br)c1OCc1ccccc1C	none
CCN1CCN(c2ccc(NC(=O)Cc3ccccc3)cc2)CC1	none
Cc1cc(Cl)c(S(=O)(=O)N2CCCCCC2)cc1OCC(=O)NC1CCCCC1	CD11b adhes inh 77
